MEP2-GFP yeast: modulators of MEP2-GFP levels in yeast, primary screen, S. cerevisiae, multiplex flow cytometry, MLPCN library; AID 2016, 2009; S. cerevisiae MEP2-GFP strain, 3 h; 100% = DMSO control level; GFP response vs DMSO, % at 10 µM; hit rate 0.51% among 330,000;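 active = GFP response versus DMSO above a set limit, roughly screen mean plus 3 SD, cut at about 180% in these data; inconclusive = fewer than 70 cells counted for a yeast strain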;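 note: median GFP fluorescence of the barcode-gated MEP2-GFP cells per well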
AGP1 TOR yeast: modulators of AGP1-GFP expression in yeast TOR pathway, primary screen, cell-based, multiplex flow cytometry, S. cerevisiae, MLPCN library; GFP response vs DMSO, % at 10 µM; hit rate 0.02% among 320,000; 3 h; GFP as percent of DMSO wells;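 active = GFP response relative to DMSO above a set limit, near screen average plus 3 SD, cut at about 150% in these data; inconclusive = fewer than 70 cells counted for the yeast strain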;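 note: median GFP channel fluorescence of the gated AGP1 strain per well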
RPL19A-GFP yeast: RPL19A-GFP expression modulators in yeast, primary screen, cell-based, S. cerevisiae, multiplex flow cytometry, MLPCN; S. cerevisiae RPL19A-GFP strain, 3 h; hits give low values; percent response vs DMSO, % at 10 µM; hit rate 0.3% among 330,000;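 active = percent response vs DMSO below 50%; inconclusive = fewer than 70 events counted for the yeast strain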;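 note: median channel GFP fluorescence of the barcoded RPL19A-GFP strain; lower means less RPL19A-GFP as with rapamycin TOR inhibition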
LAP4 TOR yeast: modulators of LAP4-GFP expression in yeast, primary screen, S. cerevisiae, multiplex flow cytometry, MLPCN library. 3 h; median GFP as percent of DMSO wells. GFP response vs DMSO, % at 10 µM. hit rate 0.34% among 320,000. AID 2023, 2009;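 active = GFP response vs DMSO above a set limit, about the screen mean plus 3 SD, cut at about 150% in these data; inconclusive = under 70 cell events counted for the yeast strain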
CIT2-GFP yeast: modulators of CIT2-GFP expression in yeast, primary screen, S. cerevisiae, GFP fusion, multiplex flow cytometry, MLPCN library. hit rate 0.065% among 320,000. GFP response vs DMSO, % at 10 µM. S. cerevisiae CIT2-GFP strain, 3 h; 100 means same as DMSO wells. AID 2029, 2009;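 active = GFP response relative to DMSO above a set limit, near the screen mean plus 3 SD, cut at about 150% in these data; inconclusive = Fewer than 70 cells measured for a yeast strain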;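 note: ratio of well median GFP fluorescence to mean of DMSO wells on the plate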
Myeloid diff 2: induction of myeloid progenitor differentiation, primary screen, cell-based, flow cytometry, MLPCN library | hit rate 1% among 360,000 | ER-HoxA9 myeloid progenitors, lysozyme-GFP differentiation | calls only at 10 µM;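 active = normalized GFP-positive differentiation at or above the plate's own cutoff, the solvent-only control mean plus 3 SD; inconclusive = no clear call, values can overlap the other calls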;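 note: cells exposed to compound for four days before flow analysis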
A number is an active result; i = inactive; ? = inconclusive; nt = no result shown; + = active, no number; [ ] = dose if it differs, or a comment. Rows were chosen to be rich in hits. Some 1.8% of all compounds tested hit in one or more screens of this group.

SMILES	MEP2-GFP yeast	AGP1 TOR yeast	RPL19A-GFP yeast	LAP4 TOR yeast	CIT2-GFP yeast	Myeloid diff 2
COC(=O)C(C(=O)Nc1ncccn1)C1CCCCCC1 (stereo unspecified)	316.6[may fluoresce violet]	?	?	i	?	i
O=C(O)c1cc(NS(=O)(=O)c2ccc(N3CCCCC3)c([N+](=O)[O-])c2)cc(C(=O)O)c1	i	i	i	i	i	i
CCOc1ccc(S(=O)(=O)Nc2ccc(Cl)cn2)c(C)c1C	i	i	i	i	i	i
CN(C)S(=O)(=O)c1ccc(N2C(=O)CC2(/C=C/c2ccccc2)C(=O)NC2CCCC2)cc1 (stereo unspecified)	i	i	i	i	i	i
O=C(c1ccc(Cl)c([N+](=O)[O-])c1)N(Cc1ccco1)C1CCS(=O)(=O)C1 (stereo unspecified)	i	i	i	i	i	+
O=C(c1ccccc1Br)N1N=C(c2ccccc2)CC1c1ccccc1F (stereo unspecified)	790[may fluoresce violet]	?	19[may fluoresce violet]	i	?	i
CCOc1ccccc1OCCCCCc1c(C)n[nH]c1C	i	i	i	i	i	+
CCc1ccccc1NC(=O)C1CCCN(c2nccc(C)n2)C1 (stereo unspecified)	?	?	25.1[may fluoresce violet]	i	?	i
CN1CCN(C2=CC3=CC(=C(C#N)C#N)CCC3CC2)CC1 (stereo unspecified)	nt	nt	nt	nt	nt	+
COc1ccccc1Cn1c(=S)[nH]c2cc(C(=O)N3CCC(C(N)=O)CC3)ccc2c1=O	i	i	i	i	i	+
CCn1cc(C(=O)NCC(OC)OC)c(=O)c2cc(S(=O)(=O)N3CCC(C)CC3)ccc21	i	i	i	i	i	+
O=C(O)c1ccc2c3c(ncnc13)-c1ccccc1C2=O	i	i	i	170	i	nt
O=[N+]([O-])c1cc2oc3c(c2c(C=NCc2ccccc2)c1O)CCCC3	258[may fluoresce violet]	?	i	i	?	i
O=C1CCCC2=C1C(c1ccncc1)n1c(nc3ccccc31)N2 (stereo unspecified)	i	i	i	i	i	i
Cc1cc(-c2csc3nc[nH]c(=S)c23)cc(C)c1C	185	i	i	i	i	i
N/C(=N\OC(=O)c1ccc(Cl)cc1)c1ccc(Cl)cc1	i	i	i	i	i	i
CC(C)(C)c1ccc(Oc2ccc(N)cn2)cc1	i	i	i	i	i	+
CCCS(=O)(=O)NC(=O)C1(C)CCCN(C(=O)c2cccc(C(F)(F)F)c2)C1 (stereo unspecified)	nt	nt	nt	nt	nt	i
O=C(Nc1nccs1)C(c1ccccc1)N1CCCCC1 (stereo unspecified)	186	i	i	i	i	i
Cc1ccc(O)c(C(=O)c2coc(=N)c(C(=O)NC(C)C)c2)c1	274[may fluoresce violet]	?	22[may fluoresce violet]	i	?	i
Clc1ccc(OCCn2cnc3ccccc32)c(Cl)c1	i	i	i	155	i	i
COc1cccc(C2Nc3ccccc3NC3=C2C(=O)CC(C)(C)C3)c1OC (stereo unspecified)	i	i	i	i	i	i
COCCNC(=O)c1cc(-c2ccc(-c3ccccc3)cc2)nc2ccccc12	i	i	i	i	i	+
COc1ccc(C(=O)NCCC2=CCCCC2)cc1OC1CCN(C(C)C)CC1	i	i	i	i	i	i
Cc1cc(Cl)ccc1NC(=S)NCCC(c1ccccc1)c1ccccc1	i	i	i	i	i	i
SMILES	MEP2-GFP yeast	AGP1 TOR yeast	RPL19A-GFP yeast	LAP4 TOR yeast	CIT2-GFP yeast	Myeloid diff 2
COc1ccc(C=NNC(=O)c2ccccc2NS(=O)(=O)c2cccs2)cc1O	i	i	i	i	i	i
CCN(CC)S(=O)(=O)c1cccc(N2CC(O)=C(c3ccccc3)C2=N)c1	i	i	i	i	i	i
CCc1ccc(NC(=O)C2CCN(S(=O)(=O)c3c(C)[nH]c(=O)[nH]c3=O)CC2)cc1	i	i	i	i	i	i
COc1ccc(NC(=S)N(C(C)C)C2CCN(C(C)C)CC2)cc1Cl	i	i	i	i	i	nt
O=C(O)CCN1C(=O)/C(=C2\C(=O)N(Cc3ccccc3Cl)c3ccccc32)SC1=S	i	i	i	i	i	+
NC1=NC2(CCC(c3ccccc3)CC2)n2c(nc3ccccc32)N1 (stereo unspecified)	i	nt	i	i	i	i
O=[N+]([O-])c1ccc(N2CCN(S(=O)(=O)c3ccc(Cl)c(Cl)c3)CC2)cc1NCCN1CCOCC1	i	i	i	i	i	i
C[C@H](NC(=O)C1CCN(C(=O)[C@@H]2CCCN2C(=O)OC(C)(C)C)CC1)C(=O)NCc1ccc(F)cc1	nt	nt	nt	nt	nt	i
C#CCOCCOCCOCCNc1nc(N2CCN(C(=O)CCCCCCCCCCNC(=O)[C@H]([C@@H](C)CC)n3cc(CCCCN=C(N)N)nn3)CC2)nc(N2CCN(C(=O)CCCCCCCCCCNC(=O)[C@H](CCCCN)n3cc(C[C@@H](C)CC)nn3)CC2)n1	i	i	i	187	i	nt
O=C(NCc1cccnc1)C1CCN(C(=O)c2ccc(Cl)cc2Cl)CC1	i	i	i	i	nt	i
N=c1c2ccccc2nc2n1CCCCCCC2	nt	nt	nt	nt	nt	i
CC(=O)Nc1ccc(S(=O)(=O)NNC2=NS(=O)(=O)c3ccccc32)cc1	i	i	i	i	i	i
Cc1ccc(NC(=O)COC(=O)CCC(=O)c2cccs2)cc1	i	i	i	i	i	i
CCOC(=O)C1CCN(C(=O)c2cc3c(=O)n4cccc(C)c4nc3s2)CC1	200[may fluoresce violet]	?	i	i	?	i
CC1C(=O)NN=C1C(=O)N/N=C\C(Br)=C\c1ccccc1 (stereo unspecified)	nt	nt	nt	nt	nt	+
O=C(CCl)c1ccc2c(c1)CCN2C(=O)C1CC1	i	i	i	159.4	i	nt
CC1=Nc2ccccc2/C1=C/c1c(C)[nH]c2ccccc12	nt	nt	nt	nt	nt	+
CN1C(=O)N(c2ccccc2)C(Nc2nncs2)C1(C)C (stereo unspecified)	i	i	i	i	i	+
CCOC(=O)CC1C(=O)NCCN1S(=O)(=O)c1ccc(NC(C)=O)cc1 (stereo unspecified)	i	i	i	i	150.4[may fluoresce green]	i
Cc1ccc2nc(-c3cccc(Br)c3)c(Cc3ccccn3)n2c1	nt	nt	nt	nt	nt	i
CCn1c(=O)cc(OCC(=O)Nc2ccc(OC)c(OC)c2)c2ccccc21	i	i	i	i	i	i
O=C(/C=C/c1ccccc1Cl)Nc1cccnc1	i	i	i	i	i	i
O=C(NCc1nnnn1-c1ccc(F)cc1)c1ccc2ccccc2c1	nt	nt	nt	nt	nt	i
Cc1ccc(S(=O)(=O)NCCCCCC(=O)Nc2c(C)n(C)n(-c3ccccc3)c2=O)cc1	251.4[may fluoresce violet]	?	36.7[may fluoresce violet]	i	?	i
Nc1ccccc1Nc1cc(-c2ccccc2)[nH]n1	nt	nt	nt	nt	nt	+
CCCN(CCC)CC(O)Cn1cc(/C=C/C(=O)c2cccs2)c2ccccc21 (stereo unspecified)	i	i	i	i	i	+
Cc1nnc(N2C(=O)C(O)=C(C(=O)c3ccco3)C2c2ccc(C(C)(C)C)cc2)s1 (stereo unspecified)	i	i	i	i	i	+
COc1cc2c3nnc(-c4ccc(F)cc4)c-3cn(Cc3ccccc3)c2cc1OC	i	i	i	i	i	+
NS(=O)(=O)c1ccc(CCNc2ccc(C(F)(F)F)cn2)cc1	354[may fluoresce violet]	?	32[may fluoresce violet]	?	?	i

Assay outcomes deposited in PubChem by NMMLSC.
